# Experimental data taken from PubChem BioAssay (NCI).
# About 83,000 compounds went through this panel and 20% of them were active in at least one assay; those are over-represented in the sample as a whole.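 For each line, cells grew in 96-well plates with the test compound present at a single concentration for 48 hours.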 A number with no mark means an inactive call. The source made the active and inactive calls. The calls were made as follows: active = growth percent below 10; inactive = the rest.
# Tested on: DU-145 prostate
# Assay: NCI-60 one-dose screen, 48 h (100 = growth as untreated, 0 = no growth, -100 = all killed)
# Conditions: 10 µM unless noted
row,Compound,growth
1,O=C1Nc2ccc(Br)cc2/C1=N\c1nnc(-c2ccc(Cl)cc2)o1,73.3%
2,C#C[C@]1(O)CC[C@H]2[C@@H]3CC=C4c5sc(Nc6cccc(C)n6)nc5CC[C@]4(C)[C@H]3CC[C@@]21C,43.6%
3,CS(=O)(=O)c1ccc2c(c1)c1c(n2Cc2ccc(Cl)cc2)CCCC1,86.7%
4,COc1ccc(-c2nnc(/N=C3/C(=O)Nc4ccc(Br)cc43)o2)cc1,101%
5,COc1ccc(S(=O)(=O)n2cc(C=O)c3ccccc32)c(OC)c1,103%
6,O=C1c2c(c3c4cccnc4[nH]c3c3ccc4ccccc4c23)C(=O)N1CCN1CCOCC1,59.9%
7,COc1ccc(NC2=C(Cl)C(=O)C(C)=C(C)C2=O)cc1,106%
8,COc1ccc(-c2cc(-c3ccc(Cl)cc3)nc3nc(N)nn23)cc1,101%
9,C#C[C@]1(O)CC[C@H]2[C@@H]3CC=C4c5sc(Nc6nc(C)cc(OC)n6)nc5CC[C@]4(C)[C@H]3CC[C@@]21C,61.4%
10,COc1ccc(/C=C/C(=O)c2nnn(-c3ccc(C(=O)O)cc3)c2C)cc1OC,104%
11,COc1cc(O)c2c(c1)/C=C/C[C@H](O)[C@H](O)C(=O)/C=C\C[C@H](C)OC2=O,-2.78% (active)
12,COc1ccccc1/C=C/C(=O)c1nnn(-c2ccc(C(=O)O)cc2)c1C,80.4%
13,O=S(=O)(Nc1ccc(C2CC2)cc1)c1ccc(-c2cnc(C3CC3)o2)cc1,88.5%
14,COc1cc(/C=N/Nc2ccnc3cc(Cl)ccc23)cc(OC)c1O,-24.6% (active)
15,COc1ccc(-c2nc(SCC(C)C)nc(N/N=C\c3cccc([N+](=O)[O-])c3)c2C#N)cc1,70.5%
16,CCCCCCNC(=O)Oc1ccc(/C(=C(\C)c2ccc(OC)cc2)c2ccc(OCCN(C)C)cc2)cc1,96.8%
17,CCCCSc1nnc(-c2ccc(-c3ccc(Cl)cc3)nc2C)o1,98.2%
18,CC(C)c1nn(-c2ccccc2)c(N2CCCCC2)c1/C=N/NC(N)=S,95.3%
19,C#C[C@]1(O)CC[C@H]2[C@@H]3CC=C4c5sc(Nc6ccc(OC)nc6)nc5CC[C@]4(C)[C@H]3CC[C@@]21C,24.8%

row,Compound,growth
1,COc1cc(-c2noc(C[C@@H](NC(=O)OCc3ccccc3)C(C)C)n2)cc(OC)c1OC,108%
2,COc1ccc(-c2ccc3c4c(cccc24)C(=O)N(N2C(=O)c4cccc5cccc(c45)C2=O)C3=O)cc1,112%
3,Cc1nn(-c2ccc(Br)cc2)c2nc(CCl)[nH]c(=O)c12,110%
4,CN1CCN(c2ccc(C(=O)Nc3cccc(-c4cn(-c5ccc(S(N)(=O)=O)cc5)nn4)c3)cc2C(F)(F)F)CC1,92.5%
5,COc1ccc(Cn2cc3c(c2-c2ccccc2)CCCc2cnoc2-3)cc1[N+](=O)[O-],84.2%
6,NS(=O)(=O)Oc1ccc2nc(Nc3ccc(F)c(F)c3)ccc2c1,92.9%
7,O=C1c2c(c3c4cc(Br)ccc4[nH]c3c3ccc4ccccc4c23)C(=O)N1CCN1CCNCC1,72.1%
8,CC1CCN(S(=O)(=O)c2ncsc2-c2ccccc2)CC1,92%
9,O=C1NC(=O)c2c1c1c3ccccc3ccc1c1[nH]c3ccccc3c21,22.9%
10,COc1cc([C@H]2OC[C@H]3[C@@H]2CO[C@@H]3c2ccc(O)c(OC)c2)ccc1O,94.8%
11,CCN(CC)CCN1C(=O)c2c(c3c4cc(Br)ccc4[nH]c3c3ccc4ccccc4c23)C1=O,-94.1% (active)
12,CC(C)=CCC[C@](C)(O)[C@H]1CC[C@]2(C)[C@@H]1CC[C@@H]1[C@@]3(C)CCC(NC(=O)c4ccccc4C(=O)O)C(C)(C)[C@@H]3CC[C@]12C (stereo partly specified),96.4%
13,Clc1ccc(-c2csc(N/N=C/c3nc4ccccc4n3C3CC3)n2)cc1,113%
14,Cc1ccc(-c2csc(N/N=C/c3nc4ccccc4n3C3CC3)n2)cc1,105%
15,C#C[C@]1(O)CC[C@H]2[C@@H]3CC=C4c5sc(-c6ccccn6)nc5CC[C@]4(C)[C@H]3CC[C@@]21C,90.2%
16,O=C1c2c(c3c4cccnc4[nH]c3c3ccc4ccccc4c23)C(=O)N1CCN1CCNCC1,74.8%
17,O=C1c2c(c3c4cccnc4[nH]c3c3ccc4ccccc4c23)C(=O)N1CCN1CCCCC1,41.7%
18,COc1ccc(-c2nc(SCCC(C)C)nc(N/N=C\c3ccc(O)cc3)c2C#N)cc1,59.7%
19,CN(C)C(=O)C1=NC(CO)C(=O)N(c2ccc(Cl)cc2)N1 (stereo unspecified),107%

# Tested on: K-562 leukemia
# Assay: as above
# Conditions: 10 µM unless noted
row,Compound,growth
1,O=C1Nc2ccc(Br)cc2/C1=N\c1nnc(-c2ccc(Cl)cc2)o1,16.9%
2,C#C[C@]1(O)CC[C@H]2[C@@H]3CC=C4c5sc(Nc6cccc(C)n6)nc5CC[C@]4(C)[C@H]3CC[C@@]21C,-10.9% (active)
3,CS(=O)(=O)c1ccc2c(c1)c1c(n2Cc2ccc(Cl)cc2)CCCC1,32.6%
4,COc1ccc(-c2nnc(/N=C3/C(=O)Nc4ccc(Br)cc43)o2)cc1,93.1%
5,COc1ccc(S(=O)(=O)n2cc(C=O)c3ccccc32)c(OC)c1,14.4%
6,O=C1c2c(c3c4cccnc4[nH]c3c3ccc4ccccc4c23)C(=O)N1CCN1CCOCC1,37.2%
7,COc1ccc(NC2=C(Cl)C(=O)C(C)=C(C)C2=O)cc1,5.78% (active)
8,COc1ccc(-c2cc(-c3ccc(Cl)cc3)nc3nc(N)nn23)cc1,116%
9,C#C[C@]1(O)CC[C@H]2[C@@H]3CC=C4c5sc(Nc6nc(C)cc(OC)n6)nc5CC[C@]4(C)[C@H]3CC[C@@]21C,14%
10,COc1ccc(/C=C/C(=O)c2nnn(-c3ccc(C(=O)O)cc3)c2C)cc1OC,80.8%
11,COc1cc(O)c2c(c1)/C=C/C[C@H](O)[C@H](O)C(=O)/C=C\C[C@H](C)OC2=O,9.06% (active)
12,COc1ccccc1/C=C/C(=O)c1nnn(-c2ccc(C(=O)O)cc2)c1C,73.7%
13,O=S(=O)(Nc1ccc(C2CC2)cc1)c1ccc(-c2cnc(C3CC3)o2)cc1,15.7%
14,COc1cc(/C=N/Nc2ccnc3cc(Cl)ccc23)cc(OC)c1O,-54.8% (active)
15,COc1ccc(-c2nc(SCC(C)C)nc(N/N=C\c3cccc([N+](=O)[O-])c3)c2C#N)cc1,57.1%
16,CCCCCCNC(=O)Oc1ccc(/C(=C(\C)c2ccc(OC)cc2)c2ccc(OCCN(C)C)cc2)cc1,9.79% (active)
17,CCCCSc1nnc(-c2ccc(-c3ccc(Cl)cc3)nc2C)o1,90.1%
18,CC(C)c1nn(-c2ccccc2)c(N2CCCCC2)c1/C=N/NC(N)=S,82.9%
19,C#C[C@]1(O)CC[C@H]2[C@@H]3CC=C4c5sc(Nc6ccc(OC)nc6)nc5CC[C@]4(C)[C@H]3CC[C@@]21C,6.1% (active)

row,Compound,growth
1,COc1cc(-c2noc(C[C@@H](NC(=O)OCc3ccccc3)C(C)C)n2)cc(OC)c1OC,94.4%
2,COc1ccc(-c2ccc3c4c(cccc24)C(=O)N(N2C(=O)c4cccc5cccc(c45)C2=O)C3=O)cc1,86.4%
3,Cc1nn(-c2ccc(Br)cc2)c2nc(CCl)[nH]c(=O)c12,75.6%
4,CN1CCN(c2ccc(C(=O)Nc3cccc(-c4cn(-c5ccc(S(N)(=O)=O)cc5)nn4)c3)cc2C(F)(F)F)CC1,9.33% (active)
5,COc1ccc(Cn2cc3c(c2-c2ccccc2)CCCc2cnoc2-3)cc1[N+](=O)[O-],17.8%
6,NS(=O)(=O)Oc1ccc2nc(Nc3ccc(F)c(F)c3)ccc2c1,67.6%
7,O=C1c2c(c3c4cc(Br)ccc4[nH]c3c3ccc4ccccc4c23)C(=O)N1CCN1CCNCC1,-25.7% (active)
8,CC1CCN(S(=O)(=O)c2ncsc2-c2ccccc2)CC1,72.7%
9,O=C1NC(=O)c2c1c1c3ccccc3ccc1c1[nH]c3ccccc3c21,9.34% (active)
10,COc1cc([C@H]2OC[C@H]3[C@@H]2CO[C@@H]3c2ccc(O)c(OC)c2)ccc1O,99.4%
11,CCN(CC)CCN1C(=O)c2c(c3c4cc(Br)ccc4[nH]c3c3ccc4ccccc4c23)C1=O,-64.8% (active)
12,CC(C)=CCC[C@](C)(O)[C@H]1CC[C@]2(C)[C@@H]1CC[C@@H]1[C@@]3(C)CCC(NC(=O)c4ccccc4C(=O)O)C(C)(C)[C@@H]3CC[C@]12C (stereo partly specified),90.8%
13,Clc1ccc(-c2csc(N/N=C/c3nc4ccccc4n3C3CC3)n2)cc1,107%
14,Cc1ccc(-c2csc(N/N=C/c3nc4ccccc4n3C3CC3)n2)cc1,-55.8% (active)
15,C#C[C@]1(O)CC[C@H]2[C@@H]3CC=C4c5sc(-c6ccccn6)nc5CC[C@]4(C)[C@H]3CC[C@@]21C,31.9%
16,O=C1c2c(c3c4cccnc4[nH]c3c3ccc4ccccc4c23)C(=O)N1CCN1CCNCC1,-35.5% (active)
17,O=C1c2c(c3c4cccnc4[nH]c3c3ccc4ccccc4c23)C(=O)N1CCN1CCCCC1,40.5%
18,COc1ccc(-c2nc(SCCC(C)C)nc(N/N=C\c3ccc(O)cc3)c2C#N)cc1,42.2%
19,CN(C)C(=O)C1=NC(CO)C(=O)N(c2ccc(Cl)cc2)N1 (stereo unspecified),109%
